Source: PubChem BioAssay (NCI)
Compounds without any hit were thinned out: in the full panel of roughly 83,000, 20% have a hit.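 In brief: 96-well plates, 48 h treatment, single concentration, percent growth endpoint.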 A number with no mark means an inactive call. Calls of active or inactive are those of the source. Rule for the calls: active = growth percent below 10; inactive = the rest.

Assays:
Assay in all cases: NCI-60 one-dose screen, 48 h (100 = growth as untreated, 0 = no growth, -100 = all killed)
Details in all cases: 10 µM unless noted
NCI-H23 lung = system: NCI-H23 lung
NCI-H226 lung = system: NCI-H226 lung
NCI-H322M lung = system: NCI-H322M lung
HOP-62 NSCLC = system: HOP-62 NSCLC
NCI-H460 lung = system: NCI-H460 lung
HOP-92 NSCLC = system: HOP-92 NSCLC
NCI-H522 lung = system: NCI-H522 lung
A549/ATCC NSCLC = system: A549/ATCC NSCLC
786-0 renal = system: 786-0 renal
COLO 205 colon = system: COLO 205 colon
DU-145 prostate = system: DU-145 prostate
K-562 leukemia = system: K-562 leukemia
MALME-3M melanoma = system: MALME-3M melanoma
MDA-MB-231 breast = system: MDA-MB-231 breast
RXF 393 renal = system: RXF 393 renal
SF-268 CNS = system: SF-268 CNS
SF-295 CNS = system: SF-295 CNS
SF-539 CNS = system: SF-539 CNS
UACC-257 melanoma = system: UACC-257 melanoma
M14 melanoma = system: M14 melanoma

| SMILES | growth (NCI-H23 lung) [%] | growth (NCI-H226 lung) [%] | growth (NCI-H322M lung) [%] | growth (HOP-62 NSCLC) [%] | growth (NCI-H460 lung) [%] | growth (HOP-92 NSCLC) [%] | growth (NCI-H522 lung) | growth (A549/ATCC NSCLC) [%] | growth (786-0 renal) [%] | growth (COLO 205 colon) [%] | growth (DU-145 prostate) [%] | growth (K-562 leukemia) | growth (MALME-3M melanoma) [%] | growth (MDA-MB-231 breast) [%] | growth (RXF 393 renal) [%] | growth (SF-268 CNS) [%] | growth (SF-295 CNS) [%] | growth (SF-539 CNS) [%] | growth (UACC-257 melanoma) [%] | growth (M14 melanoma) [%] |
| --- | --- | --- | --- | --- | --- | --- | --- | --- | --- | --- | --- | --- | --- | --- | --- | --- | --- | --- | --- | --- |
| COc1ccc(/C(Cl)=N/N=C(\Cl)c2cc(OC)c(OC)c(OC)c2)cc1OC(C)=O | 99.2 | 95.3 | 95.1 | 87.5 | 97.4 | 77.3 | 50.2% | 86.5 | 102 | 98.9 | 95.3 | 97.3% | 93.6 | 97.8 | 101 | 95.3 | 102 | 93.3 | 84.6 | 107 |
| COc1ccc2c(c1)OC(N)=C(C#N)C2c1ccc(F)cc1 (stereo not given) | 49.9 | 80.9 | 55.7 | 41.3 | 15.8 | 59.8 | -10.1% (active) | 45.9 | 28.1 | 30.6 | 36.8 | 12% | 61.6 | 56.7 | 16.1 | 47.1 | 23.4 | 19.2 | 51.7 | 14.1 |
| CCOC(=O)c1cnc2c(OC)ccc(OC)c2c1Cl | 110 | 113 | 120 | 101 | 108 | 98.5 | 120% | 97.3 | 117 | 117 | 118 | 116% | 98.3 | 128 | 115 | 98.9 | 110 | 104 | 101 | 106 |
| O=C1COc2ccccc2C(=O)N1CCCCN1CCCCC1 | 94 | 93 | 104 | 78.2 | 104 | 61.5 | 71.5% | 96.4 | 82.4 | 87.6 | 93.7 | 50% | 93.8 | 109 | 118 | 100 | 93.9 | 102 | 102 | 91.9 |
| CCN(CC)C(=O)C1CCN(C(=O)c2ccccc2)CC1 | 95.1 | 94.1 | 99.4 | 93.3 | 104 | 98.8 | 90.8% | 104 | 97.3 | 106 | 109 | 99.1% | 102 | 105 | 105 | 92.7 | 96.7 | 101 | 103 | 102 |
| Nn1c(SCC(=O)Nc2cc(Cl)c(Cl)cc2Cl)nnc1-c1cc(F)c(Cl)cc1Cl | 103 | 138 | 105 | 91.3 | 110 | 75.8 | 90.9% | 106 | 98.4 | 106 | 113 | 90.2% | 121 | 127 | 151 | 110 | 109 | 108 | 108 | 96.7 |
| COC1=C(OC)C(=O)C=CC1=O | 111 | 107 | 101 | 117 | 118 | 110 | 63.7% | 109 | 103 | 99.8 | 114 | 7.24% (active) | 114 | 101 | 114 | 109 | 113 | 110 | 110 | 116 |
| OC[C@@H](O)C(O[C@@H]1O[C@H](CO)[C@H](O)[C@H](O)[C@H]1O)[C@H](O)[C@@H](O)CO (stereo not given in full) | 98.3 | 103 | 96 | 96.7 | 108 | 82.1 | 95.7% | 110 | 106 | 110 | 111 | 104% | 97.6 | 97.3 | 108 | 109 | 96.1 | 101 | 106 | 99.9 |
